Data taken from PubChem BioAssay.
A number with no mark means an inactive call. The source made the active and inactive calls. Cut-off read from the data, not from the text of the source, unless noted: active = inhibition above about 36%; inactive = the rest.

Legend:
[1] = system: transactivating tegument protein VP16 (Human herpesvirus 1); assay: VP16 transactivation reporter inhibitors, counter-screen for SRC2 inhibitor project, cell-based, luminescence, single concentration (AID 652007); conditions: cell-based VP16 transactivation luciferase reporter, at 8.9 µM, stronger effect = higher value
[2] = biological target: Nuclear receptor coactivator 2 (Homo sapiens) (UniProt Q15596); assay: SRC2 coactivator transcriptional activity inhibitors, confirmation, cell-based, luminescence, HEK293, triplicate (AID 652008;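 active = mean inhibition above 46.5%, the solvent-only control mean plus 3 SD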;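 note: 0% = DMSO-treated cells and 100% = Gossypol at 36 µM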); conditions: HEK293 GAL4-SRC2 luciferase reporter, at 8.9 µM, stronger effect = higher value
Chain of Nuclear receptor coactivator 2 (Homo sapiens) (Q15596 whole entry, looked up, the tested form may be a part): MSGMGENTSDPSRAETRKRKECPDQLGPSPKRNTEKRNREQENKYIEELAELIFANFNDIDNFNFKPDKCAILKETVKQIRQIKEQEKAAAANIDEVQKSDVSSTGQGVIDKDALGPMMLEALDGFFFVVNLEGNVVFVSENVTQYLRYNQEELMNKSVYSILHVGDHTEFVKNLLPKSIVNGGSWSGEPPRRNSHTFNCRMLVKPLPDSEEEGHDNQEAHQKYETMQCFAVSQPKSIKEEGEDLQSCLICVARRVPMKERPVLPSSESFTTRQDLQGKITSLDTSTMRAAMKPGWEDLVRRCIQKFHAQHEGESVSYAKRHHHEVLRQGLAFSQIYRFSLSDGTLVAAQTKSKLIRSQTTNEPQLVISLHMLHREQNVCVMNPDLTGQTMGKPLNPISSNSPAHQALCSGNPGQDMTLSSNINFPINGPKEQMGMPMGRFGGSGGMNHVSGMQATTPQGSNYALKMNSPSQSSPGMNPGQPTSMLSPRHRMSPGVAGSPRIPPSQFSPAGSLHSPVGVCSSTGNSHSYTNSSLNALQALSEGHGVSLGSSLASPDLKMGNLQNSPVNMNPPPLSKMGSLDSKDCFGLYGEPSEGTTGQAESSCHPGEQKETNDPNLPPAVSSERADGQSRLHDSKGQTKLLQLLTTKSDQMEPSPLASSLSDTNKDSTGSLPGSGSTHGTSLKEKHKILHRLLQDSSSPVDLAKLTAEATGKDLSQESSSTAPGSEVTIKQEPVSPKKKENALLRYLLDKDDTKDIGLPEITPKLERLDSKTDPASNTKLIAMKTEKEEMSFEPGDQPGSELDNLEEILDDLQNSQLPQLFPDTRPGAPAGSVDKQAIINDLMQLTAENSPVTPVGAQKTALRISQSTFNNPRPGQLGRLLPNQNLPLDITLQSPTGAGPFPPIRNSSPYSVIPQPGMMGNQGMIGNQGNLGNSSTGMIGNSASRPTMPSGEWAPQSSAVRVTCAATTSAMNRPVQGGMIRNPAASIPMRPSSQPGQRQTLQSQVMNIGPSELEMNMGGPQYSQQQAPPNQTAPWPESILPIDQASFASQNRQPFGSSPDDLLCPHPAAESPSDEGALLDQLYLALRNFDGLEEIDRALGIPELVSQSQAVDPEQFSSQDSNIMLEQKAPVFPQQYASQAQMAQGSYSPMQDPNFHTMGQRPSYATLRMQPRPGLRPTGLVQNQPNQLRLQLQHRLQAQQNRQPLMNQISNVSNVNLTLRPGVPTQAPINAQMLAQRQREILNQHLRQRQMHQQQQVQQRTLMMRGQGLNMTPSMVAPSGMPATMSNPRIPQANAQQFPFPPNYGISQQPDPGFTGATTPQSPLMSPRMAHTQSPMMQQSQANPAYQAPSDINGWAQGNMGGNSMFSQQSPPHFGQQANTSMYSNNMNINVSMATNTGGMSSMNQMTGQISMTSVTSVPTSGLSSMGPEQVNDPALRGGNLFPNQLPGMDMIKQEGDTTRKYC

SMILES	inhibition [1]	inhibition [2]
O=C(Nc1ccc(F)cc1)c1nc(S(=O)(=O)Cc2ccccc2)ncc1Cl	36.6% (active)	37.9%
CCOC(=O)c1c(NC(=O)c2cnn3c2NC(c2cccc(OC)c2)CC3C(F)(F)F)sc2c1CCCC2 (centres undefined)	16.7%	-21.9%
O=C1/C(=C/c2ccncc2)CCC/C1=C\c1ccncc1	89.1% (active)	98.1% (active)
COc1ccc(C(=O)O/N=C(\N)c2ccccn2)cc1	-70.2%	30%
O=[N+]([O-])c1cc(Br)c(Nc2ccccc2)c([N+](=O)[O-])c1	-21.9%	-12.5%
Cc1cc(=O)oc2cc(OCC(=O)NC3CCCC3)ccc12	-12.6%	-25.6%
CSc1nnc(NC(=O)c2nc(S(=O)(=O)Cc3ccc(C)cc3)ncc2Cl)s1	36.7% (active)	55.7% (active)
COc1ccc(C(=O)C(CN2CCOCC2)c2ccccc2)cc1F (centres undefined)	-1.66%	13.4%
O=C(Nc1nc2cc3c(cc2s1)OCCO3)c1ccco1	24.9%	56.3% (active)
COc1ccc(N2CCN(C3CCCN(S(=O)(=O)c4ccc(C)cc4C)C3)CC2)cc1 (centres undefined)	-13%	29.6%
Cc1ccc(/C=C2\SC(=S)N(CCCC(=O)Nc3cc(C)on3)C2=O)cc1	31.6%	68.8% (active)
CS(=O)(=O)N(Cc1ccccc1Cl)c1ccc(C(=O)NCc2cccnc2)cc1	-10.9%	35.5%
CN1CCN(c2nc3ccccc3nc2C(C#N)S(=O)(=O)c2ccccc2)CC1 (centres undefined)	10.5%	20.1%
CCOC(=O)C1=C[C@@H](C(C)(C)C)N(S(=O)(=O)c2ccc(C)cc2)[C@H]1c1ccc(Cl)c(Cl)c1	7.53%	17.4%
Cc1cccc(NC(=O)Nc2ccc(Cl)c(Cl)c2)n1	-83.6%	-16.7%
O=C(C(O)c1ccc(Br)cc1)N1CCC(Nc2ccc3[nH]ncc3c2)CC1 (centres undefined)	-4.16%	-7.36%

SMILES	inhibition [1]	inhibition [2]
COc1cc2[nH]c(=O)n(CCCCCC(=O)NCCCN3CCCC3=O)c(=O)c2cc1OC	7.78%	-9.47%
Nn1c(SCC(=O)Nc2cc(C(F)(F)F)ccc2Cl)nncc1=O	3.78%	-1.26%
COc1cc(OC)c(-c2c3cc(O)c(=O)cc-3oc3cc(O)c(O)cc23)cc1OC	9.48%	3.62%
COc1cc(NC(=O)C2CC(c3c(F)cccc3Cl)=NO2)cc(OC)c1OC (centres undefined)	-4.58%	4.43%
Fc1ccc(CNC2CCN(Cc3ccccc3)CC2)cc1	7.5%	-3.44%
CCCCN(CCCNC(=S)NCCCc1cnc[nH]1)c1ccc(Br)cn1	-7.99%	39.1%
COc1cc(/C=C/C(=O)c2ccc3c(c2)OCCO3)cc(OC)c1OC	5.55%	29.2%
CC(=O)Nc1cc(-c2ccc(C(=O)NC3CC3)cc2)cn2c(-c3cccc(C(F)(F)F)c3)cnc12	-9.85%	-1.25%
Cc1ccc(C(=O)O/N=C(\N)c2ccccn2)cc1	-66.4%	-57%
C=C1CCC2C(C)(C)CCC[C@]2(C)[C@H]1CC1=C(O)C(=O)C(CO)=CC1=O (some centres undefined)	93.6% (active)	98.8% (active)
COc1ccc(C(=O)C(CN2CCCC2)c2ccccc2)cc1 (centres undefined)	0.75%	40.2%
O=C(Cn1ncc2c([nH]c3ccccc32)c1=O)NCCc1ccccc1	21.4%	12.2%
CCCC1=Nc2cc(C(=O)NCCCOCC)ccc2Sc2ccccc21	-2.83%	15.5%
C[C@H]1CN([C@@H](C)CO)S(=O)(=O)c2ccc(Br)cc2O[C@H]1CN(C)Cc1ccccc1F	22.8%	16.8%
Cc1cc(N/N=C/c2ccc(O)cc2)nc(NS(=O)(=O)c2ccccc2)n1	-14.1%	16.5%
CCc1ccc(-c2nc(CSCC(=O)NC3CC3)c(C)o2)cc1	47.6% (active)	35.1%
